From PubChem BioAssay (NCATS) come the findings set out here.

Assay [1] can be described thus: S16 Schwann cell viability assay (CellTiter-Glo assay) (AID 624031).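 Also: native untransfected S16 rat Schwann cells; nearly all actives have a fitted effect of over 70% in size.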 The essentials: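 Concentration-effect curves come from CellTiter-Glo luminescence of S16 rat Schwann cells after 24 h compound exposure. Each reading was normalized to DMSO wells (0%) and wells without cells, and curves were ranked by r2 and response magnitude.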
For orientation: ATP-based viability assays read luminescence as a measure of living cells.

A further assay deals with 3D7. Briefly: qHTS profiling for inhibitors of Plasmodium falciparum proliferation (AID 504749). Also: nearly all actives have a fitted effect of over 60% in size. Also: potency is read from the fitted curve at half-maximal effect. As to conditions: P. falciparum in erythrocytes, SYBR Green DNA, 72 h; series mostly up to 28.7 µM. The essentials:
(§1)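 Three-day growth assay of blood-stage parasites in erythrocytes (0.3% parasitemia, 2.5% hematocrit) at 37 C, 5% CO2, quantified by SYBR Green DNA staining after overnight detergent lysis.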
(In general: qHTS replaces the single test concentration by a dilution series.)

The test system of the next assay is CP185. The assay is described as above. As to conditions: P. falciparum in erythrocytes, SYBR Green DNA, 72 h; series mostly up to 28.7 µM. Put shortly: as §1
For the next assay, the system named is CP203. The description is as above. As to conditions: P. falciparum in erythrocytes, SYBR Green DNA, 72 h; series mostly up to 28.7 µM. The essentials:
as §1

The next assay concerns CP211. The description is as above. As to conditions: P. falciparum in erythrocytes, SYBR Green DNA, 72 h; series mostly up to 28.7 µM. Put shortly:
as §1

Another assay deals with CP217. Described as above. As to conditions: P. falciparum in erythrocytes, SYBR Green DNA, 72 h; series mostly up to 28.7 µM. The essentials: as §1
A further assay concerns CP250. Described as above. The conditions noted are these: P. falciparum in erythrocytes, SYBR Green DNA, 72 h; series mostly up to 28.7 µM. Put shortly:
as §1

The next assay deals with CP252. The assay is described as above. The conditions noted are these: P. falciparum in erythrocytes, SYBR Green DNA, 72 h; series mostly up to 28.7 µM. The essentials:
as §1

The test system of another assay is CP256. The assay is described as above. As to conditions: P. falciparum in erythrocytes, SYBR Green DNA, 72 h; series mostly up to 28.7 µM. Put shortly:
as §1

The subject of the next assay is CP262. The description is as above. As to conditions: P. falciparum in erythrocytes, SYBR Green DNA, 72 h; series mostly up to 28.7 µM. The essentials: as §1
In a further assay the test system is CP265. The description is as above. The conditions noted are these: P. falciparum in erythrocytes, SYBR Green DNA, 72 h; series mostly up to 28.7 µM. Put shortly:
as §1

For a further assay, the system named is CP291. The description is as above. As to conditions: P. falciparum in erythrocytes, SYBR Green DNA, 72 h; series mostly up to 28.7 µM. Put shortly: as §1
Another assay has as its system CP305. Described as above. The conditions noted are these: P. falciparum in erythrocytes, SYBR Green DNA, 72 h; series mostly up to 28.7 µM. Put shortly:
as §1

The subject of a further assay is CP315. Described as above. The conditions noted are these: P. falciparum in erythrocytes, SYBR Green DNA, 72 h; series mostly up to 28.7 µM. The essentials:
as §1

The subject of a further assay is CP335. The assay is described as above. The conditions noted are these: P. falciparum in erythrocytes, SYBR Green DNA, 72 h; series mostly up to 28.7 µM. Put shortly: as §1
Another assay deals with ECU. The assay is described as above. As to conditions: P. falciparum in erythrocytes, SYBR Green DNA, 72 h; series mostly up to 28.7 µM. The essentials: as §1
The subject of the next assay is HB3. The assay is described as above. The conditions noted are these: P. falciparum in erythrocytes, SYBR Green DNA, 72 h; series mostly up to 28.7 µM. The essentials:
as §1

Another assay concerns N140. The assay is described as above. The conditions noted are these: P. falciparum in erythrocytes, SYBR Green DNA, 72 h; series mostly up to 28.7 µM. Put shortly:
as §1

The next assay concerns PC15. The description is as above. The conditions noted are these: P. falciparum in erythrocytes, SYBR Green DNA, 72 h; series mostly up to 28.7 µM. The essentials:
as §1

In a further assay the test system is TAB113. The description is as above. The conditions noted are these: P. falciparum in erythrocytes, SYBR Green DNA, 72 h; series mostly up to 28.7 µM. Put shortly: as §1

Results filed as inconclusive are left out. Calls of active or inactive are those of the source. Calls follow the shape of the dose curve; as a rule, active = well fitted curve in the direction sought with a large enough effect; inconclusive = small, poorly fitted or top-dose-only effect, or another doubt; inactive = no such curve, though single readings can be large; an effect the other way counts as inactive or inconclusive.

As to `CC12CCC3C4CCC(=O)C(O)=C4CCC3C1CCC2OC(=O)CCC1CCCC1` (centres undefined), the Potency entry (in assay [1]; in the assay with 3D7; in the assay on CP185; in the assay on CP203; in the assay with CP211; with CP217) was “inactive” in each case. Also, the Potency entry with CP250, in the assay on CP252, in the assay on CP256, in the assay on CP262, in the assay on CP265 and with CP291 was “inactive” throughout. Further, the Potency result in the assay with CP305, in the assay on CP315, in the assay with CP335, in the assay with ECU, with HB3 and in the assay with N140 was “inactive” each time. Besides, the Potency entry in the assay with PC15 and in the assay on TAB113 was “inactive” in each case.

Turning to `CN(C)C1C(=O)C(C(N)=O)C(=O)C2(O)C(=O)C3C(=O)c4c(O)cccc4C(C)(O)C3C(O)C12` (centres undefined), the Potency entry (in assay [1]; in the assay on CP185; in the assay on CP203; with CP211; with CP217; in the assay on CP250) was “inactive” each time. Also, the Potency result with CP252, with CP256, with CP262, in the assay on CP265, in the assay with CP305 and with ECU was “inactive” in each case. Besides, the Potency result with N140, in the assay with PC15 and in the assay on TAB113 was “inactive” each time. Also, the Potency in the assay with CP335 was 6.01 µM (active).

With `CCCC(C)C1(CC)C(=O)NC(=S)NC1=O` (centres undefined), the Potency result (in assay [1]; with 3D7; in the assay with CP185; in the assay with CP203; in the assay with CP211; in the assay on CP217) was “inactive” in each case. The Potency entry in the assay on CP250, with CP252, with CP256, with CP262, in the assay with CP265 and in the assay with CP291 was “inactive” in each case. The Potency entry in the assay with CP305, in the assay with CP315, in the assay with CP335, with ECU, with HB3 and in the assay on N140 was “inactive” in each case. In addition, the Potency entry with PC15 and with TAB113 was “inactive” each time.

In the case of `C#C[C@]1(O)CC[C@H]2[C@@H]3CCC4=CC(=O)CCC4(C)[C@H]3CCC21C` (some centres undefined), the Potency entry (in [1]; in the assay on 3D7; in the assay with CP185; in the assay on CP203; in the assay with CP211; in the assay with CP217) was “inactive” in each case. For the same molecule, the Potency entry with CP250, in the assay with CP252, with CP256, with CP262, with CP265 and in the assay with CP291 was “inactive” in each case. Further, the Potency result in the assay on CP305, with CP315, with CP335, in the assay on ECU, in the assay with HB3 and in the assay on N140 was “inactive” throughout. Also, the Potency entry in the assay with PC15 and in the assay on TAB113 was “inactive” in each case.

On to `CN(C)[C@@H](Cc1ccccc1)c1ccccc1`, for which the Potency result (in assay [1]; in the assay with 3D7; in the assay on CP185; in the assay with CP203; in the assay with CP211; in the assay on CP217) was “inactive” each time. Also, the Potency entry in the assay with CP250, in the assay with CP252, in the assay with CP256, in the assay with CP262, in the assay with CP265 and with CP291 was “inactive” each time. For the same molecule, the Potency result in the assay on CP305, with CP315, with CP335, in the assay on ECU, in the assay on HB3 and with N140 was “inactive” each time. Moreover, the Potency entry with PC15 and in the assay on TAB113 was “inactive” each time.

Consider `C[C@]12CCC3C(CCC4=C(Cl)C(=O)CC[C@@]43C)C1CCC2O` (some centres undefined), for which the Potency entry (in [1]; with 3D7; with CP185; with CP203; with CP211; with CP217) was “inactive” throughout. Moreover, the Potency result in the assay on CP250, in the assay with CP252, with CP256, in the assay on CP262, in the assay with CP265 and in the assay on CP291 was “inactive” throughout. For the same molecule, the Potency result in the assay on CP305, in the assay on CP315, with CP335, in the assay with ECU, in the assay with HB3 and in the assay on N140 was “inactive” in each case. Further, the Potency entry in the assay with PC15 and in the assay on TAB113 was “inactive” each time.

As to `COC(=O)C1C(OC(=O)c2ccccc2)CC2CCC1N2C` (centres undefined), the Potency result (in [1]; in the assay on 3D7; in the assay with CP185; with CP203; in the assay on CP211; with CP217) was “inactive” each time. Further, the Potency entry in the assay on CP250, with CP252, in the assay with CP256, with CP262, with CP265 and in the assay with CP291 was “inactive” in each case. The Potency entry in the assay with CP305, with CP315, in the assay on CP335, with ECU, in the assay on HB3 and in the assay with N140 was “inactive” in each case. Besides, the Potency entry in the assay on PC15 and in the assay with TAB113 was “inactive” throughout.

On to `CCC/C=C/C=C/C(=O)OC1/C(=C/C(=O)OC)CC2CC(C(C)O)OC(=O)CC(O)CC3CC(OC(C)=O)C(C)(C)C(O)(CC4C/C(=C/C(=O)OC)CC(/C=C\C(C)(C)C1(O)O2)O4)O3` (centres undefined), for which the Potency result in assay [1] is “inactive”. In addition, the Potency with 3D7 is 2.82 µM (active); in the assay with CP185 it was 1 µM (active); in the assay on CP217 it was 0.794 µM (active); in the assay with CP250, 1 µM (active); in the assay with CP252 it was 1.26 µM (active); in the assay on CP256, 1.26 µM (active). The Potency in the assay with CP265 was 1.41 µM (active); in the assay on CP291, 2.69 µM (active); in the assay with CP305, 1.9 µM (active); in the assay with CP335 it was 1.9 µM (active); in the assay on ECU, 1.26 µM (active); in the assay on HB3, 2.24 µM (active). Besides, the values for the Potency in the assay with N140, in the assay with PC15 and in the assay with TAB113 were 1.12 µM (active), 2.24 µM (active) and 1.78 µM (active), respectively.

As to `CC(C)=CC1C(C(=O)OCc2coc(Cc3ccccc3)c2)C1(C)C` (centres undefined), the Potency entry (in assay [1]; in the assay on 3D7; with CP185; with CP203; with CP211; in the assay on CP217) was “inactive” each time. Further, the Potency result in the assay on CP250, in the assay with CP252, in the assay with CP262, with CP291, in the assay with CP305 and in the assay on CP315 was “inactive” in each case. Besides, the Potency result in the assay with CP335, in the assay with ECU, with HB3, in the assay with N140 and in the assay on PC15 was “inactive” in each case.

On to `CC(=O)[C@H]1CC[C@H]2C3CC[C@H]4C[C@H](O)CC[C@]4(C)C3CC[C@]12C` (some centres undefined), for which the Potency result (in assay [1]; in the assay with 3D7; with CP185; with CP203; in the assay on CP211; in the assay on CP217) was “inactive” each time. The Potency entry in the assay on CP250, in the assay with CP252, with CP256, with CP262, with CP265 and in the assay with CP291 was “inactive” throughout. Also, the Potency result with CP305, in the assay on CP315, with CP335, in the assay on ECU, in the assay with HB3 and in the assay on N140 was “inactive” in each case. The Potency result in the assay on PC15 and in the assay with TAB113 was “inactive” in each case.

On to `CC(=O)Oc1ccc2c3c1OC1[C@@H](OC(C)=O)C=C[C@H]4[C@H](C2)N(C)CC[C@]314` (some centres undefined), for which the Potency result (in assay [1]; with 3D7; in the assay with CP185; with CP203; with CP211; in the assay with CP217) was “inactive” in each case. For the same molecule, the Potency result in the assay on CP250, with CP252, with CP256, in the assay with CP262, in the assay on CP265 and with CP291 was “inactive” in each case. The Potency entry in the assay with CP305, in the assay on CP315, with CP335, with ECU, with HB3 and in the assay with N140 was “inactive” throughout. In addition, the Potency result in the assay on PC15 and in the assay on TAB113 was “inactive” each time.
